Growth data for 17 compounds are collected here from PubChem BioAssay (NCI).

Among the test systems are T-47D breast; BT-549 breast; MDA-MB-435 melanoma; HCT-116 colon; HCC-2998 colon; KM12 colon; MDA-MB-468 breast; SW-620 colon; MCF7 breast.
What all share (assay): NCI-60 one-dose screen, 48 h (100 = growth as untreated, 0 = no growth, -100 = all killed)
Common to all, as to details: 10 µM unless noted

About 83,000 compounds went through this panel and 20% of them were active in at least one assay; those are over-represented in the sample as a whole.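 Compound tested at a single concentration for 48 hours in 96-well plates; a percent growth value below 10 was scored as active.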 Values without a mark were called inactive. Active and inactive are the calls of the source.

As for `CC1CCc2c(sc3nc(SCC(=O)c4cccc([N+](=O)[O-])c4)n(-c4ccccc4)c(=O)c23)C1` (stereo unspecified), the growth in the assay with T-47D breast was 86.8%; in the assay on BT-549 breast it was 94.5%; with MDA-MB-435 melanoma, 90.8%; in the assay on HCT-116 colon, 25%; in the assay with HCC-2998 colon, 105%; in the assay on KM12 colon, 93.5%. Also, the growth with MDA-MB-468 breast is 83%.
As for `CN1CCN(c2ccc3c4c(cccc24)C(=O)N(c2cccc(-c4nn(-c5ccccc5)cc4-c4nc5ccccc5s4)c2)C3=O)CC1`, the growth is 109% in the assay with T-47D breast; 95.1% with MDA-MB-435 melanoma; 93% with SW-620 colon; 5.13% (active) in the assay with MCF7 breast; 79% in the assay on HCT-116 colon; 79.2% in the assay on HCC-2998 colon. Further, the growth in the assay on KM12 colon is 73.5%; in the assay on MDA-MB-468 breast it was 94.1%.
Take `N#Cc1cc(-c2ccnc(Nc3ccc(N4CCN(C5COC5)CC4)cc3)n2)ccc1N1CCCC1`: the growth is 91% in the assay with T-47D breast; 66.9% in the assay on MDA-MB-435 melanoma; 72.7% in the assay on SW-620 colon; 85.8% in the assay on MCF7 breast; 49% in the assay with HCT-116 colon; 75.4% in the assay with HCC-2998 colon. The growth in the assay on KM12 colon is 83.2%.
For the compound `Cc1ccc(O)cc1Nc1nc(SCCN2CCOCC2)nc2c1cnn2CC(Cl)c1ccc(Br)cc1` (stereo unspecified), the growth in the assay on T-47D breast was -2.49% (active); with MDA-MB-435 melanoma, 12.6%; with SW-620 colon, 32.9%; with MCF7 breast, 5.88% (active); in the assay with HCT-116 colon it was 2.84% (active); in the assay with HCC-2998 colon, 1.63% (active). Also, the values for the growth in the assay with KM12 colon and with MDA-MB-468 breast were 17% and -55.7% (active), respectively.
Take `O=C(Nc1nc2ccc([N+](=O)[O-])cc2s1)Nc1ccc(Cl)cc1Cl`: the growth in the assay on T-47D breast was 20.7%; in the assay with MDA-MB-435 melanoma, 60.3%; in the assay with SW-620 colon, 75.9%; in the assay with MCF7 breast it was 36%; in the assay with HCT-116 colon, 22.5%; in the assay on HCC-2998 colon it was 69.4%. The growth with KM12 colon is 60.2%; with MDA-MB-468 breast, 29.1%.
In the case of `Oc1ccc(F)c(Nc2nc(SCCN3CCOCC3)nc3c2cnn3CC(Cl)c2ccc(Br)cc2)c1` (stereo unspecified), the growth was -6.68% (active) with T-47D breast; 17.8% in the assay with MDA-MB-435 melanoma; 29.3% with SW-620 colon; 7.39% (active) with MCF7 breast; 14.9% in the assay on HCT-116 colon; 15.8% in the assay on HCC-2998 colon. For the same compound, the growth in the assay with KM12 colon is 11%; in the assay on MDA-MB-468 breast, -20.5% (active).
As to `COc1cc(C2CC(c3ccc(S(=O)(=O)NCCNc4nc(N(C)C)nc(N5CCOCC5)n4)cc3)=Nc3c(N)nc(N)nc3N2)cc(OC)c1OC` (stereo unspecified), the growth with T-47D breast is 95%; in the assay with MDA-MB-435 melanoma, 104%; in the assay on SW-620 colon it was 99%; with MCF7 breast it was 95.1%; in the assay on HCT-116 colon it was 90%; in the assay with HCC-2998 colon, 109%. The growth with KM12 colon is 100%; with MDA-MB-468 breast, 95.4%.
Consider `N#C/C(=C/c1ccc([N+](=O)[O-])cc1)c1nnc(NC(=O)c2ccc(-n3c(=O)[nH]c4ccccc4c3=O)cc2)s1`, for which the growth in the assay on T-47D breast is 85.8%; with MDA-MB-435 melanoma it was 105%; with SW-620 colon, 100%; in the assay on MCF7 breast, 84.9%; in the assay with HCT-116 colon, 94.8%; in the assay on HCC-2998 colon, 108%. Further, the growth in the assay with KM12 colon was 90.8%; in the assay on MDA-MB-468 breast, 98.5%.
On to `COc1ccc(N=Nc2c(N)nn3c(-c4ccc5c(c4)C=S=C5)ccnc23)cc1`, for which the growth in the assay on T-47D breast was 3.67% (active); with BT-549 breast it was 19.9%; with MDA-MB-435 melanoma it was 83.8%; in the assay with MCF7 breast it was 31.1%; in the assay on HCT-116 colon it was 20.1%; with HCC-2998 colon, 48%. The results for the growth in the assay on KM12 colon and with MDA-MB-468 breast were 42.5% and 16.6%, respectively.
As to `C=CC(=O)Nc1ccc(C(=O)/C=C/c2ccc(N(C)C)cc2)c(O)c1`, the growth in the assay on T-47D breast is 9.74% (active); in the assay on MDA-MB-435 melanoma it was -3.66% (active); in the assay with SW-620 colon it was 1.21% (active); in the assay with MCF7 breast, 10.7%; with HCT-116 colon it was -52.6% (active); in the assay with HCC-2998 colon it was -53.2% (active). Besides, the growth is -64.4% (active) in the assay on KM12 colon and -19.8% (active) with MDA-MB-468 breast.
For `CC(=O)c1ccc2c(N)c(C(=O)Nc3ccc(C(F)(F)F)cc3)sc2n1`, the growth is 18.1% in the assay on T-47D breast; 48.1% in the assay on MDA-MB-435 melanoma; 80.1% in the assay on SW-620 colon; 27.8% in the assay on MCF7 breast; 31% with HCT-116 colon; 83.6% in the assay with HCC-2998 colon. In addition, the growth in the assay on KM12 colon was 56.7%.
`CCCCCCCCCCCCCCCCCC(=O)Nc1ccc(OC)cc1`: the growth was 108% in the assay on T-47D breast; 108% in the assay on BT-549 breast; 115% in the assay on MDA-MB-435 melanoma; 102% in the assay with HCT-116 colon; 122% in the assay on HCC-2998 colon; 101% in the assay with KM12 colon. In addition, the growth with MDA-MB-468 breast is 99.8%.
Take `C=CCSc1nnc(-c2ccc(-c3nc4ccc(Cl)cc4[nH]3)cc2)o1`: the growth in the assay on T-47D breast was 68.4%; in the assay on BT-549 breast, 22.6%; in the assay with MDA-MB-435 melanoma, -22.5% (active); with HCT-116 colon, 29.5%; in the assay on HCC-2998 colon it was 83.4%; in the assay on KM12 colon it was 34.6%. For the same compound, the growth in the assay on MDA-MB-468 breast is 28.6%.
Turning to `CCOC(=O)c1ccc(NC(=S)NC(=O)c2ccc(NC(=O)C(C)C)cc2OC)cc1`, the growth in the assay with T-47D breast was -0.757% (active); in the assay with BT-549 breast, -5.7% (active); with MDA-MB-435 melanoma, 33.7%; in the assay on MCF7 breast, 8.31% (active); in the assay on HCT-116 colon, 23.6%; with HCC-2998 colon, 67.9%. In addition, the growth in the assay with KM12 colon was 30.2%; with MDA-MB-468 breast, 3.97% (active).
Take `CC(C)(C)OC(=O)N1CCC2(CC1)Oc1ccccc1[C@H]1CC(c3ccc(Br)cc3)=NN12`: the growth is 37.1% in the assay on T-47D breast; 81.6% in the assay on MDA-MB-435 melanoma; 83% with SW-620 colon; 59.9% in the assay on MCF7 breast; 74.1% in the assay with HCT-116 colon; 85.6% in the assay on HCC-2998 colon. In addition, the figures for the growth in the assay with KM12 colon and in the assay on MDA-MB-468 breast were 49.9% and 67.7%, respectively.
`CCN1C(=O)N(CC)C2NNC(Sc3c(C(=O)O)c4ccccc4n(CC(C)C)c3=O)=NC21` (stereo unspecified): the growth with T-47D breast is 72.5%; in the assay on MDA-MB-435 melanoma, -51% (active); with SW-620 colon it was 30.5%; with MCF7 breast, 8.53% (active); in the assay with HCT-116 colon, 9.94% (active); in the assay on HCC-2998 colon, 18.7%. Also, the growth in the assay on KM12 colon was 21.4%; in the assay with MDA-MB-468 breast it was 7.22% (active).
For the compound `N#CC1=C(c2ccco2)Nc2c(c(-c3ccccc3)nn2-c2ccccc2)C12C(=O)Nc1ccc(Br)cc12` (stereo unspecified), the growth in the assay on T-47D breast was 48.5%; in the assay with MDA-MB-435 melanoma it was 59.8%; in the assay with SW-620 colon, 46.3%; with MCF7 breast, 39.8%; in the assay on HCT-116 colon, 5.08% (active); with HCC-2998 colon, 91.8%. In addition, the figures for the growth with KM12 colon and with MDA-MB-468 breast were 66.4% and 66.6%, respectively.
